HSF1 activator: HSF-1 activators, primary screen, NIH3T3-HGL cells, MG132 stress, luminescence, single point | NIH3T3-HGL HSF-1 luciferase reporter, 8 h; 100% = twice DMSO control signal | activation, % at 9 µM | 300,000 tested, 1.7% active;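 active means mean replicate activation of at least 50% with a set share of replicates each reaching 50%; inconclusive means only one of those two conditions met; inactive means mean below 50% and too few replicates reaching it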
esBAF inh: Bmi1 luciferase reporter increase in mESCs, primary screen, esBAF inhibitor project, mouse ES cells, Bmi1 luciferase knock-in, single point. 24 h; 100% = twice the neutral-well signal. reporter increase, % at 12.5 µM. 350,000 tested, 2% active. AID 602393, 2012; in the data active means activation above about 40%; inconclusive means no clear call, values can overlap the other calls;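 further: a rise in the Bmi1 reporter signal indicates esBAF inhibition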
Wnt bcat act: Wnt/beta-catenin pathway activators, primary screen, cell-based, plate reader, single point; 300,000 tested, 1.2% active; Wnt/beta-catenin reporter cell assay, activator; activation, % at 9.35 µM; in the data active means activation above about 30%, passing the limit was not always enough; inconclusive means no clear call, values can overlap the other calls
HSF1 inhib: HSF1 inhibitors in luciferase reporter cells, primary screen, cell-based, NIH3T3, luminescence; NIH3T3-HGL HSE-luciferase, MG132-induced, luminescence 8 h; stronger effect = lower value; activity change, negative = inhibition, % at 7.5 µM (by protocol); 300,000 tested, 0.77% active;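 active means more than half of replicate wells show activity change below -50%, luminescence cut by over half; inconclusive means some wells, but at most half, below -50%; inactive means no replicate well below -50%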;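 further: luciferase reports HSF-1 transcriptional activity via heat shock element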
MITF TRPM1 HTS: activators of MITF-driven TRPM1 promoter reporter, primary screen, cell-based, SK-MEL-5, luciferase, single point | SK-MEL-5 TRPM1-promoter luciferase, 24 h; % of positive control, neutral wells = 0 | activation, % at 12.5 µM | 300,000 tested, 0.75% active;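 active means mean activation of at least 80% with every replicate also reaching 80%; inconclusive means mean reaches 80% but some replicate falls short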
A number is an active result; 0 = inactive; ? = inconclusive; - = not tested or not shown. Compounds with a hit are over-represented: about 3.8% of the library has one in this group of screens.

SMILES	HSF1 activator	esBAF inh	Wnt bcat act	HSF1 inhib	MITF TRPM1 HTS
COC(=O)C(NNc1ccccc1C)(NC(=O)c1ccc(F)cc1)C(F)(F)F (stereo unspecified)	80.5	0	0	0	-
CCCNC(=O)C[C@@H]1CC[C@@H]2[C@H](COc3ccc(NC(=O)CCC)cc3C(=O)N2C)O1	-	0	-	-	-
CC1Cc2cc(S(=O)(=O)N3CCCC(C(=O)N4CCCCC4)C3)ccc2N1C(=O)C1CC1 (stereo unspecified)	0	0	0	0	0
Cc1cc(C)c2c(c1)/C(=N/NS(=O)(=O)c1ccc(Br)cc1)CCC2	0	0	-	-54	0
O=C(COc1ccccc1)NCCSc1ccccc1	0	52	0	0	-
COc1ccc(NC(=O)c2cc(-c3ccco3)on2)cc1	0	-	42	0	92
O=C(COC(=O)c1ccccc1)c1ccc(Br)cc1	57.8	61.0	0	0	0
COc1cc(O)cc2occ(-c3ccc(O)cc3)c(=O)c12	0	0	0	0	0
Cn1c(SCc2nc3ccccc3c(=O)[nH]2)nc2ccccc21	0	-	0	0	0
COc1ccc(-c2nnc(SC(C)C(=O)Nc3cccc(Cl)c3)o2)cc1 (stereo unspecified)	109	0	39	0	87
NC1=NC2(CCCC2)n2c(nc3ccccc32)N1	0	0	0	0	0
CCOC(=O)C1CCCN(c2ncnc3c2cnn3-c2cccc(C)c2)C1 (stereo unspecified)	0	0	-	0	0
Cc1ccc(N(CC(=O)NCCSCc2ccco2)S(=O)(=O)c2ccc(F)cc2)cc1	0	-	0	0	0
COc1ccc(CN(C)C[C@@H]2Oc3ccc(NS(=O)(=O)c4c(C)noc4C)cc3CC(=O)N([C@@H](C)CO)C[C@H]2C)cc1	-	0	-	-	-
Cc1ccc(-c2noc(COc3ccccc3C)n2)cc1	0	0	0	0	-
CCOCCCNC(=O)c1ccccc1OC1CCN(S(C)(=O)=O)CC1	0	-	0	0	0
Cc1noc(C)c1NC(=O)Nc1ccc2c(c1)C(=O)N([C@@H](C)CO)C[C@@H](C)[C@@H](CN(C)S(=O)(=O)c1cn(C)cn1)OCCCC[C@@H](C)O2	-	0	-	-	-
COc1ccc(C(=O)Nc2ccc3c(c2)OC[C@@H](C)N(C(C)=O)C[C@H](C)[C@H](OC)CN(C)C3=O)cc1	-	0	-	-	-
O=C(NCC1CCCC(CNC(=O)Nc2ccc(Cl)cn2)C1)Nc1ccc(Cl)cn1 (stereo unspecified)	56	0	0	0	0
COc1ccccc1CC(=O)Nc1ccc(-c2noc(COc3ccc(Br)cc3)n2)cc1	0	-	-	0	-
COc1ccc2c(c1OC)C(=O)N(c1cccc(C(F)(F)F)c1)C2	0	46.1	-	0	120.6
CO[C@@H]1CN(C)C(=O)c2ccc(NC(=O)c3ccccn3)cc2OC[C@@H](C)N(C(=O)C2CCC2)C[C@H]1C	-	0	-	-	-
O=C(CSc1nc2ncccc2[nH]1)NCc1ccccc1	0	0	-	0	0
COC(CNC(=O)CNC(=S)N(Cc1ccccc1)Cc1cccs1)OC	0	0	0	0	0
O=S(=O)(Nc1ccc(O)c2ccccc12)c1ccc(F)cc1	0	0	0	0	0
SMILES	HSF1 activator	esBAF inh	Wnt bcat act	HSF1 inhib	MITF TRPM1 HTS
CSCc1ccc(C(=O)Nc2ccc(C(N)=O)cc2)cc1	55	-	0	0	0
Cc1nn(-c2ccccc2)c(C)c1C(=O)OCC(=O)NC12CC3CC(CC(C3)C1)C2	0	50	0	0	0
CNC(=S)N(Cc1ccc(Cl)cc1)Cc1cccs1	54	-	0	0	-
COC(=O)c1ccc(NC(=O)Cc2ccc(F)cc2)cc1	0	0	0	0	0
CC(=O)c1sc(NC(=O)c2cc(=O)c3ccccc3o2)nc1C	0	0	0	0	0
CC(C)CC(=O)Nc1ccc2oc(-c3cccnc3)nc2c1	0	50.5	-	0	0
COCCn1c(SCC(=O)N2CCC(C)CC2)nc2ccccc2c1=O	0	0	0	0	0
Cc1ccc(-c2cnn(-c3cccc([N+](=O)[O-])c3)c2N)cc1	60	83	-	0	0
Nn1c(-c2cccc(Br)c2)n[nH]c1=S	0	0	-	-54	0
COc1ccc(NC(=O)c2cc(-c3ccccc3Cl)on2)cc1	0	63	?	0	-
Cc1cc(OCC(=O)N(C)C2CCCCC2)cc(C)c1Cl	0	-	0	0	0
CC1(C)CC(N=c2cc(-c3ccccc3)oc3ccc(Cl)cc23)CC(C)(C)N1	0	-	0	0	0
C[C@H]1CN([C@@H](C)CO)C(=O)Cc2cc(NC(=O)Cc3cn(C)c4ccccc34)ccc2O[C@@H]1CN(C)S(=O)(=O)c1ccc(Cl)cc1	-	0	-	-	-
Cn1c(SCC(=O)NCc2cccs2)nnc1-c1cccs1	0	-	0	0	0
C[C@@H]1CCCCO[C@@H](CN(C)Cc2ccncc2)[C@H](C)CN([C@H](C)CO)C(=O)c2cc(NS(C)(=O)=O)ccc2O1	-	0	-	-	-
COc1ccc(NC(=O)Nc2ccccc2OC)cc1	0	48	0	0	?
O=C(NCC1CCCN1S(=O)(=O)c1cccs1)C(=O)Nc1ccccc1F (stereo unspecified)	-	0	0	-	-
Cc1ccc(Nc2cc(C)nc(-c3ccccc3)n2)cc1	52	?	?	0	122
C/C(N)=C(/C#N)C(=O)CSc1nn(-c2ccc(Cl)cc2)c(=S)s1	99	-	0	0	0
COc1ccc(NC(=O)Nc2ccc3c(c2)C(=O)N([C@H](C)CO)C[C@H](C)[C@H](CN(C)CC2CC2)OCCCC[C@H](C)O3)cc1	-	0	-	-	-
Oc1ccc(Br)cc1-c1cc(-c2ccccc2Cl)[nH]n1	0	-	0	0	0
CC(Oc1ccc(Cl)cc1Cl)c1nc(-c2ccc(NC(=O)c3ccco3)cc2)no1 (stereo unspecified)	61	50	-	0	-
C=CCOc1ccc(/C=C/C(=O)OCC(=O)NCC2CCCCC2)cc1	0	0	0	-68	0
CNC[C@@H]1Oc2cc(C#CCOC)ccc2S(=O)(=O)N([C@H](C)CO)C[C@H]1C	-	0	-	-	-
CC(C)c1ccc(NC(=O)C2CC3CCC2C3)cc1 (stereo unspecified)	0	57	0	0	-
SMILES	HSF1 activator	esBAF inh	Wnt bcat act	HSF1 inhib	MITF TRPM1 HTS
N#Cc1c(-c2cccs2)nc(SCc2ccc(Cl)cc2)[nH]c1=O	0	-	0	0	0
COc1ccc(N2CCN(CCCn3c(=S)[nH]c4ncccc4c3=O)CC2)cc1	0	-	-	-56	-
COC(=O)c1cc2c(s1)-c1ccccc1OC2	0	0	0	0	0
Cc1cc(NCCCN)nc(-c2ccccc2O)n1	0	45	-	0	0
CCN(CC)c1nc(C)nc2c1cnn2CCc1ccccc1	57	80	-	0	89
CN(C)c1ccc(C=NNC(=S)Nc2ccc(F)cc2)cc1	-	59	0	-	0
CCCN(CC1CC1)c1nc(N)c(C#N)c(CC#N)c1C#N	72	0	0	0	-
